Screens: PubChem BioAssay, several laboratories
Neddylation inh = inhibitors of cullin neddylation, primary screen, biochemical, TR-FRET, uHTS, NAE and Ubc12; inhibition, % at 25 µM; AID 651699, 2012; NEDD8-conjugating enzyme Ubc12 (Homo sapiens) + NEDD8-activating enzyme E1 regulatory …; hit rate 0.58% among 360,000; in the data active = inhibition above about 36%
ARNT TACC3 PPI = disruptors of ARNT/TACC3 protein interaction, primary screen, biochemical, AlphaScreen, single concentration | AlphaScreen His-ARNT PAS-B/GST-TACC3 binding, luminescence; TACC3 fragment carries E629A point mutation | inhibition, % at 9.99 µM | hit rate 0.66% among 390,000;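 active = mean inhibition of replicates at least 50% and at least half of replicates each reaching 50%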;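 also: 0% = complete ARNT plus TACC3 wells and 100% = ARNT alone without TACC3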
DAGLB inh = DAGLB lipase inhibitors, primary screen, biochemical, fluorescence, HTS | Diacylglycerol lipase-beta (Homo sapiens), Q8NCG7 | HEK293T DAGLB membrane lysate, EnzChek fluorogenic substrate | inhibition, % at 5.17 µM | hit rate 0.059% among 340,000 | AID 504411, 2011; in the data active = inhibition above about 34%;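 also: 0% = enzyme with vehicle and 100% = wells lacking enzyme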
Target sequence (Q8NCG7 whole entry, looked up): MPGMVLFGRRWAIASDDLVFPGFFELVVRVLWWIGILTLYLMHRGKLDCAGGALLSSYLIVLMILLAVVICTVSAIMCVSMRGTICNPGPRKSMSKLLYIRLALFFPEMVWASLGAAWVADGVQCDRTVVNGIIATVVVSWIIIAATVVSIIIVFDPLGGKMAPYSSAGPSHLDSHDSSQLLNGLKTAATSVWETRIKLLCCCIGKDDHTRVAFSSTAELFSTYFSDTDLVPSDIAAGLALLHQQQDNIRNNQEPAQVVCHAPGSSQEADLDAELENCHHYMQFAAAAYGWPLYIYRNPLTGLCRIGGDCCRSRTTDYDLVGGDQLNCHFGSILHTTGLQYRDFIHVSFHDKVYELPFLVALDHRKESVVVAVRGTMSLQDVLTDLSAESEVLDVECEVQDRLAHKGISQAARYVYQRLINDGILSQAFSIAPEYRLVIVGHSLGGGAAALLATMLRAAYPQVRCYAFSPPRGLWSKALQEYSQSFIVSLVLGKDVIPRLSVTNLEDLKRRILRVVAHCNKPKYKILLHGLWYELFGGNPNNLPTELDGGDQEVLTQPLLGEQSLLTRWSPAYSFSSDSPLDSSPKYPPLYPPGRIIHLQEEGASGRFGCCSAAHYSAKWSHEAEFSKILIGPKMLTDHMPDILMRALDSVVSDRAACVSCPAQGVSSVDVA
NadD block = inhibitors of S. aureus NadD, primary screen, biochemical, colorimetric, uHTS; Nicotinate-nucleotide adenylyltransferase NadD (Staphylococcus aureus N315); inhibition, % at 20 µM; hit rate 0.78% among 360,000; purified NadD enzyme, colorimetric absorbance read-out; in the data active = inhibition above about 26%
sPLA2-III inh = human group III sPLA2 inhibitors, primary screen, biochemical, QFRET, BODIPY PC-A2 liposome substrate; AID 743126, 2013; Group 3 secretory phospholipase A2 (Homo sapiens), Q9NZ20; QFRET BODIPY PC-A2 liposome hydrolysis, fluorescence; hit rate 0.56% among 370,000; inhibition, % at 12.2 µM;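 active = inhibition above mean plus 3 SD of compounds lying within the high and low control bounds, cut at about 19% in these data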;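 also: 0% = median of test compound wells and 100% = no enzyme DMSO wells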
NadD conf = inhibitors of S. aureus NadD, confirmation, biochemical, colorimetric, single concentration. hit rate 13% among 2,000. shares compounds with NadD block. inhibition, % at 20 µM. AID 624309, 2012. purified S. aureus NadD, colorimetric enzyme assay; in the data active = inhibition mostly above about 42%, no sharp cut-off; inactive = mostly below about 42%
Numbers without * were called inactive; / = no result given. An excerpt weighted towards active compounds, which were near 2% of everything screened.

SMILES	Neddylation inh	ARNT TACC3 PPI	DAGLB inh	NadD block	sPLA2-III inh	NadD conf
CCOC(=O)Cn1c(=NC(=O)c2cc(-c3cccs3)nc3ccccc23)sc2cc(S(N)(=O)=O)ccc21	37	-10	-1	56*	-7	61*
Cc1nc2[nH]c(=S)[nH]c(=O)c2nc1C	20	-4	0	-3	-4	/
C/C=C\C=C\C(=O)Nc1cccc(C2=NOC3(C2)C[C@@H](C(N)=O)N(C(=O)C(c2ccccc2)c2ccccc2)C3)c1 (some centres not stated)	-28	-2	-1	39*	-21	55*
C[C@H](CO)N1C[C@H](C)[C@H](CN(C)C(=O)Nc2ccccc2)Oc2ccc(N(C)C)cc2CC1=O	/	0	/	/	/	/
O=C(COC(=O)c1c2c(nc3ccccc13)/C(=C\c1ccco1)CC2)NC1CCCC1	-2	/	13	64*	2	51*
Cc1ccc(NC(=O)CSc2nc3ccc(Nc4nc(N5CCOCC5)nc(N5CCOCC5)n4)cc3s2)cc1	7	-6	0	30*	5	3
COc1cccc(C#Cc2cnc3c(c2)C(=O)N([C@H](C)CO)C[C@H](C)[C@@H](CN(C)C(C)=O)O3)c1	/	15	/	/	/	/
C[C@@H]1CN([C@@H](C)CO)C(=O)c2cc(Br)cnc2O[C@H]1CN(C)S(=O)(=O)c1ccc(F)cc1	/	0	/	/	/	/
CCC(=O)N1CC[C@H]2[C@H](CO)Nc3ccc(C#Cc4cccnc4)cc3[C@H]21	/	6	/	/	/	/
O=C(COC(=O)c1cc(-c2ccccc2)nc2ccccc12)NC1CC1	-1	-3	-1	-6	-2	/
O=c1[nH]c2ccc(Cl)cc2c(-c2ccccc2)c1SC(=S)N1CCOCC1	11	11	12	40*	-29	-8
COCCCNc1oc(-c2ccccc2Cl)nc1C#N	22	4	3	7	-1	/
CN(C)C(=O)c1cccc(-c2ccc([C@H]3[C@@H](CO)N4CCCCN(C(=O)C5CCCC5)C[C@@H]34)cc2)c1	/	-1	/	/	/	/
Cc1cc(CNC(=O)c2cccc3c2C(=O)c2ccc(-c4ccc(F)cc4OCc4ccccc4)cc2S3(=O)=O)c(C(F)(F)F)o1	-84	1	10	52*	-20	39
CCCCn1c(=O)nc2n(-c3ccc(C)cc3)c3ccccc3cc-2c1=O	13	3	4	4	3	/
O=C(CCCn1c(=S)[nH]c2cc3c(cc2c1=O)OCO3)N1CCN(c2ccc(Cl)cc2)CC1	-107	-3	6	35*	4	18
C[C@@H]1CCCCO[C@H](CN(C)C(=O)Nc2ccc3c(c2)OCO3)[C@@H](C)CN([C@@H](C)CO)C(=O)c2cc(NC(=O)c3ccccc3)ccc2O1	/	6	/	/	/	/
CN(C)S(=O)(=O)c1cc(NC(=O)CN2CCc3ccccc32)ccc1Cl	-38	7	2	39*	1	40
COc1ccccc1NS(=O)(=O)c1cccc(C(=O)N/N=C/c2cn(-c3ccccc3)nc2-c2ccccc2)c1	38*	0	-10	33*	-17	25
COc1cc(OC)cc(-c2c(-c3cccs3)c3cc(-c4ccc(OCc5ccccc5)cc4)ccc3n2C)c1	-36	/	-3	46*	3	-5
COc1cc(NS(=O)(=O)c2ccc(NC(=O)/C(=C/c3ccccc3Cl)NC(=O)c3ccccc3)cc2)nc(OC)n1	13	-4	9	33*	-42	49*
FC(F)(F)c1cc(Cl)c2nc(-c3ccco3)c(Cc3ccccc3C(F)(F)F)n2c1	-6	/	/	43*	13	11
O=C(C[C@H]1C=C[C@@H](NC(=O)NC2CCCCC2)[C@@H](CO)O1)NCc1ccc(F)cc1	/	-6	/	/	/	/
CC(C)(C)c1ccc(OCC(=O)Nc2ccc3c4c(cccc24)C(=O)NC3=O)cc1	/	-5	0	34*	-4	2
COc1ccc(-c2nc(-c3ccccc3)c(-c3cc([N+](=O)[O-])ccc3C)[nH]2)cc1O	-12	21	2	14	-18	/
SMILES	Neddylation inh	ARNT TACC3 PPI	DAGLB inh	NadD block	sPLA2-III inh	NadD conf
COc1cc(/C=N/NC(=O)/C(=C/c2ccccc2)CCO)ccc1O	0	-5	-3	-1	5	/
CCN(Cc1ccccc1)S(=O)(=O)c1ccc(C(=O)Nc2nnc(-c3ccccc3OC)o2)cc1	35	10	12	54*	-3	26*
Cc1ccccc1C(=O)NNC(=S)NC(=O)c1ccccc1	5	18	2	3	17	/
O=C(Cc1csc(Nc2nc(=S)[nH]c3ccccc23)n1)N1CCN(c2cccc(C(F)(F)F)c2)CC1	/	7	2	33*	-6	8
CCCCC1=CC2=CC(=O)C(C)(OC(=O)c3cccs3)C(=O)C2=CO1 (configuration not stated)	-10	-1	9	32*	5	47*
CCOc1ccc(/C=C/C2=Cc3c(sc(NC(=O)CSc4n[nH]c(N)n4)c3C#N)C(C)(C)C2)cc1	2	4	-1	58*	-13	26
COCC(=O)Nc1ccc2c(c1)C(=O)N(C)C[C@@H](OC)[C@H](C)CN(Cc1ccncc1)[C@@H](C)CO2	/	-8	/	/	/	/
Nc1[nH]c(C(=O)c2ccc(Br)cc2)c(-c2ccc(Br)cc2)c1C(=O)NCCc1c[nH]c2ccccc12	13	/	/	50*	-22	39
O=S(=O)(c1ccc(Cl)cc1)N1CCN(c2nc(-c3cccs3)nc3ccccc23)CC1	-107	-1	1	30*	-1	28
C[C@@H]1CN([C@H](C)CO)S(=O)(=O)c2ccc(-c3cccc(F)c3)cc2O[C@H]1CN(C)S(=O)(=O)c1ccccc1	/	4	/	/	/	/
Cc1[nH][nH]c(=O)c1C(c1ccc(N(C)C)c(Br)c1)c1c(C)[nH][nH]c1=O	-1	5	0	1	-45	/
C/C=C/c1cnc2c(c1)C(=O)N([C@H](C)CO)C[C@H](C)[C@H](CN(C)C(=O)NC1CCCC1)O2	/	-6	/	/	/	/
COc1ccc(S(=O)(=O)N2CC[C@@H]3[C@H]2c2cc(-c4ccc(C#N)cc4)ccc2N[C@@H]3CO)cc1	/	2	/	/	/	/
